Bioassay records (PubChem BioAssay)
This excerpt belongs to a sample that is enriched for hits.
CHX counter = counter-screen for Shiga toxin inhibitors: cycloheximide protein synthesis inhibition; AID 2314; cell reporter, cycloheximide protein synthesis inhibition counterscreen; 300,000 compounds, 12% hits; max response, %; in the data active means max response mostly above about 13%, no sharp cut-off; inactive means mostly below about 14%; further: read at 38.3 µM for the half of the compounds with a filed dose
AmpC no deterg = blocks E. coli AmpC beta-lactamase in detergent-free assay; P00811; AmpC nitrocefin hydrolysis, absorbance 480 nm, 0.0001% Triton; Potency, µM (series often up to 57.1 µM), most hits filed as inhibitors; 330,000 compounds, 0.52% hits; further: nearly all actives have a fitted effect of over 20% in size
Target sequence (P00811 whole entry, looked up): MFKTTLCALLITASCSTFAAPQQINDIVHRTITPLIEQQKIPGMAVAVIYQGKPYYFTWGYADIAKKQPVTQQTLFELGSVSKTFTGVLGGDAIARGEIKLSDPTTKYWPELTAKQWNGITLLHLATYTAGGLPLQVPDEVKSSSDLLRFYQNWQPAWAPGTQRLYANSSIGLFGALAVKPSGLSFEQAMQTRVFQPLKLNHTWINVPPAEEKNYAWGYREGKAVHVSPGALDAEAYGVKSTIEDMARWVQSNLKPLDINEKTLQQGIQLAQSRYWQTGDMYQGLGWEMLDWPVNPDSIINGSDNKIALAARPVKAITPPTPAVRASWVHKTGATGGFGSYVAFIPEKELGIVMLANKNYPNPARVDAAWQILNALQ
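AmpC (5.3 nM in the dispensed reagent) in 20 mM phosphate pH 7.0 with 0.01% (detergent screen) or 0.0001% Triton X-100 was preincubated with compounds for 15 min at room temperature. Nitrocefin was then added from an 800 uM solution, and hydrolysis was followed at 480 nm.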
Shiga inhibitor = inhibitors of Shiga toxin in Vero cells; 290,000 compounds, 9.2% hits; inhibition, % at 38.7 µM; Vero cells, Shiga toxin protein synthesis inhibition reporter; in the data active means inhibition mostly above about 28%, no sharp cut-off; inactive means mostly below about 43%
SARS PLpro yeast = blocks SARS-CoV papain-like protease in a yeast assay | S. cerevisiae expressing SARS-CoV PLpro, growth rescue | 330,000 compounds, 0.19% hits | Potency, µM (doses to about 32.9 µM), hits mostly activators | AID 485353; calls by dose curve; further: nearly all actives have a fitted effect of over 55% in size
AmpC detergent = blocks E. coli AmpC beta-lactamase in detergent assay | Potency, µM (highest dose often 114 µM), most hits filed as inhibitors | 370,000 compounds, 0.041% hits | AmpC hydrolysis of nitrocefin, absorbance 480 nm, 0.01% Triton; further: nearly all actives have a fitted effect of over 25% in size
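AmpC (5.3 nM in the dispensed reagent) in 20 mM phosphate pH 7.0 with 0.01% (detergent screen) or 0.0001% Triton X-100 was preincubated with compounds for 15 min at room temperature. Nitrocefin was then added from an 800 uM solution, and hydrolysis was followed at 480 nm.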
AMA1-RON2 inh = AMA1-RON2 (P. falciparum) interaction inhibition. Potency, µM (highest dose often 58.2 µM), hits mostly inhibitors. 360,000 compounds, 0.2% hits. AlphaScreen AMA1-biotinylated RON2 peptide binding. AID 720542; further: nearly all actives have a fitted effect of over 45% in size
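AMA1 (3D7) with his tag at 25 nM final met compounds first, then biotinylated RON2 peptide at 25 nM; detection used donor plus acceptor beads, 10 µg/mL apiece, read by AlphaScreen after 30 min at room temperature.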
A number is an active result; [ ] = remark or other dose. Unless noted, the call rests on the fitted dose curve; in most records, active means well fitted curve in the direction sought with a large enough effect; inconclusive means small, poorly fitted or top-dose-only effect, or another doubt; inactive means no such curve, though single readings can be large; an effect the other way counts as inactive or inconclusive.

How did COc1ccc(NC(=O)N2CCCC(c3nc(-c4ccc(C(C)C)cc4)no3)C2)cc1 (stereo not given) do in these assays?
CHX counter: 32; AmpC no deterg: inactive; Shiga inhibitor: inactive; SARS PLpro yeast: inactive; AmpC detergent: inactive; AMA1-RON2 inh: inactive

How did NC(=O)C1CC(=O)N(c2ccc(OCc3c(F)cccc3Cl)cc2)C1 (stereo not given) do in these assays?
CHX counter: inactive; AmpC no deterg: inactive; Shiga inhibitor: inactive; SARS PLpro yeast: inactive; AmpC detergent: inactive; AMA1-RON2 inh: inactive

What do the screens show for `CN(CCOC(=O)c1ccc2c(c1)OCO2)C(C)(C)C`?
CHX counter: inactive; AmpC no deterg: inactive; Shiga inhibitor: inactive; SARS PLpro yeast: inactive; AmpC detergent: inactive; AMA1-RON2 inh: inactive

How did Cc1ccc(-n2nnnc2SCc2nnc(-c3ccccc3Br)o2)c(C)c1 do in these assays?
CHX counter: inactive; AmpC no deterg: inactive; Shiga inhibitor: inactive; SARS PLpro yeast: inactive; AmpC detergent: inactive; AMA1-RON2 inh: inactive

Results for CCCCCCN1C[C@H](n2cc(-c3ccc(F)cc3)nn2)[C@@H](O)C[C@@H]1c1ccc(C)cc1 ?
AMA1-RON2 inh: inactive

Results for CCc1ccc(OC(=O)Nc2ccccc2)cc1 ?
CHX counter: 13; AmpC no deterg: inactive; Shiga inhibitor: inactive; SARS PLpro yeast: inactive; AmpC detergent: inactive; AMA1-RON2 inh: inactive

How did CCOC(=O)c1nnn2c1nc(SCC(C)=O)c1ccccc12 do in these assays?
CHX counter: inactive; AmpC no deterg: inactive; Shiga inhibitor: inactive; SARS PLpro yeast: inactive; AmpC detergent: inconclusive; AMA1-RON2 inh: inactive

How did COc1ccc(C(CC(=O)N2CCN(C)CC2)NC(=O)C(F)(F)F)cc1 (stereo not given) do in these assays?
CHX counter: inactive; AmpC no deterg: inactive; Shiga inhibitor: inactive; SARS PLpro yeast: inactive; AmpC detergent: inactive; AMA1-RON2 inh: inactive

What do the screens show for `Cc1ccccc1Oc1ccc(NC(=O)C2CC=CCC2C(=O)O)cc1` (stereo not given)?
CHX counter: inactive; AmpC no deterg: inactive; Shiga inhibitor: inactive; SARS PLpro yeast: inactive; AmpC detergent: inactive; AMA1-RON2 inh: inactive

How did CCc1ccc(NC(=O)COc2ccc(/C=C(/C#N)c3nc4ccccc4[nH]3)cc2OC)cc1 do in these assays?
CHX counter: 22; AmpC no deterg: inactive; Shiga inhibitor: active; SARS PLpro yeast: inactive; AmpC detergent: inactive; AMA1-RON2 inh: inactive

Results for COc1ccccc1C(=O)Nc1ccc2c(c1)nc1n2CCN(Cc2ccccc2)C1 ?
CHX counter: inactive; AmpC no deterg: inactive; Shiga inhibitor: inactive; SARS PLpro yeast: inactive; AmpC detergent: inconclusive; AMA1-RON2 inh: inactive

How did CC(=O)NC(NC(=S)Nc1ccc(N=Nc2ccccc2)cc1)C(Cl)(Cl)Cl (stereo not given) do in these assays?
CHX counter: 60; AmpC no deterg: inactive; Shiga inhibitor: 71; SARS PLpro yeast: inactive; AmpC detergent: inactive; AMA1-RON2 inh: inactive

What do the screens show for `CCOC(=O)C(Cc1ccc(OC)c([N+](=O)[O-])c1)NC(=O)CCC(=O)Nc1ccc(C)cc1` (stereo not given)?
CHX counter: inactive; AmpC no deterg: inactive; Shiga inhibitor: inactive; SARS PLpro yeast: inactive; AmpC detergent: inactive; AMA1-RON2 inh: inactive

Results for COc1cccc(C(=O)NCC(=O)OCC(=O)c2ccccc2)c1 ?
CHX counter: 29; AmpC no deterg: inactive; Shiga inhibitor: 83; SARS PLpro yeast: inactive; AmpC detergent: inactive; AMA1-RON2 inh: inactive

Results for Cc1ccc2c(c1)N(CCC(=O)NCc1ccccn1)C(=O)CO2 ?
CHX counter: inactive; AmpC no deterg: inactive; Shiga inhibitor: inactive; SARS PLpro yeast: inactive; AmpC detergent: inactive; AMA1-RON2 inh: inactive

Results for COc1ccc(/C=N/NC(=O)c2ccccc2OC)cc1COc1ccccc1[N+](=O)[O-] ?
CHX counter: inactive; AmpC no deterg: inactive; Shiga inhibitor: inactive; SARS PLpro yeast: inactive; AmpC detergent: inactive; AMA1-RON2 inh: inconclusive

Results for NS(=O)(=O)c1ccc(N=Nc2c(O)[nH]c(=S)[nH]c2=O)cc1 ?
CHX counter: inactive; AmpC no deterg: inactive; Shiga inhibitor: inactive; SARS PLpro yeast: inactive; AmpC detergent: inactive; AMA1-RON2 inh: inactive

How did O=c1c2ccccc2nnn1CSc1nc2ccccc2[nH]1 do in these assays?
CHX counter: 42.6; AmpC no deterg: inactive; Shiga inhibitor: 76.5; SARS PLpro yeast: inactive; AmpC detergent: inactive; AMA1-RON2 inh: inactive

What do the screens show for `COCCCNC(=O)c1ccc2nc(CCc3ccccc3)oc2c1`?
AmpC detergent: inactive

What do the screens show for `Cc1cccc(/C=N/NC(=O)c2cc(-c3cccnc3)nc3ccccc23)c1`?
CHX counter: inactive; AmpC no deterg: inactive; Shiga inhibitor: inactive; SARS PLpro yeast: inactive; AmpC detergent: inactive; AMA1-RON2 inh: inactive

Results for CCN(C(=O)COC(=O)Cn1cnc2c1c(=O)n(C)c(=O)n2C)C1CCS(=O)(=O)C1 (stereo not given) ?
CHX counter: inactive; AmpC no deterg: inactive; Shiga inhibitor: inactive; SARS PLpro yeast: inactive; AmpC detergent: inactive; AMA1-RON2 inh: inactive

Results for COc1ccc(N(C(=O)Cn2nnc3ccccc32)C(C(=O)NCc2ccccc2)c2ccc(F)cc2)cc1 (stereo not given) ?
AmpC detergent: inactive

What do the screens show for `Cn1c(=O)c2c(ncn2CC(N)=O)n(C)c1=O`?
CHX counter: inactive; AmpC no deterg: inactive; Shiga inhibitor: inactive; SARS PLpro yeast: inactive; AmpC detergent: inactive; AMA1-RON2 inh: inactive

What do the screens show for `Cc1cccc(C)c1NC(=O)CSCC(=O)O`?
CHX counter: inactive; AmpC no deterg: inactive; Shiga inhibitor: inactive; SARS PLpro yeast: inactive; AmpC detergent: inactive; AMA1-RON2 inh: inactive

What do the screens show for `Cc1snc(SCC(=O)c2ccc([N+](=O)[O-])cc2)c1C#N`?
CHX counter: 29.8; AmpC no deterg: inactive; Shiga inhibitor: 63.8; SARS PLpro yeast: inactive; AmpC detergent: inactive; AMA1-RON2 inh: inactive

What do the screens show for `CN(C)c1ccc(NC(=O)CN2CCN(CC(=O)Nc3ccc(F)cc3)CC2)cc1`?
CHX counter: 19.2; AmpC no deterg: inactive; Shiga inhibitor: inactive; SARS PLpro yeast: inactive; AmpC detergent: inactive; AMA1-RON2 inh: inactive

What do the screens show for `O=C(/C=C/c1ccccc1Cl)Nc1ccc(Cl)cn1`?
CHX counter: inactive; AmpC no deterg: inactive; Shiga inhibitor: 48.1; SARS PLpro yeast: inactive; AmpC detergent: inactive; AMA1-RON2 inh: inactive

Results for Cc1ccc(SCC(=O)OCC(=O)NC2CCCCCC2)cc1 ?
CHX counter: inactive; AmpC no deterg: inactive; Shiga inhibitor: inactive; SARS PLpro yeast: inactive; AmpC detergent: inactive; AMA1-RON2 inh: inactive

How did Cc1ccc(N2C(=O)C3CCCN3C2=S)cc1C (stereo not given) do in these assays?
CHX counter: 16; AmpC no deterg: inactive; Shiga inhibitor: inactive; SARS PLpro yeast: inactive; AmpC detergent: inactive; AMA1-RON2 inh: inactive

What do the screens show for `CC(C)CC(=O)NC1(C(F)(F)F)C(=O)N(CC(C)C)C2=C1C(=O)CC(C)(C)C2` (stereo not given)?
CHX counter: inactive; AmpC no deterg: inactive; Shiga inhibitor: inactive; SARS PLpro yeast: inactive; AmpC detergent: inactive; AMA1-RON2 inh: inactive[11.6 µM]

How did Cc1cc(OCC(=O)Nc2ccc3c(c2)OCCO3)cc(C)c1Cl do in these assays?
CHX counter: inactive; AmpC no deterg: inactive; Shiga inhibitor: inactive; SARS PLpro yeast: inactive; AmpC detergent: inactive; AMA1-RON2 inh: inactive

How did Cc1ccccc1NC(=S)NNC(=O)c1ccncc1 do in these assays?
CHX counter: inactive; AmpC no deterg: inactive; Shiga inhibitor: inactive; SARS PLpro yeast: inactive; AmpC detergent: inactive; AMA1-RON2 inh: inactive

How did CCNC(=S)/N=C(\N)Nc1nc(C)c2cc(C)ccc2n1 do in these assays?
CHX counter: 42.8; AmpC no deterg: inactive; Shiga inhibitor: 87.5; SARS PLpro yeast: inactive; AmpC detergent: inactive; AMA1-RON2 inh: inactive
